Experimental data taken from PubChem BioAssay (EPA / NIEHS).
Active and inactive are the calls of the source. The calls were made as follows: active = hit-call score of the fitted dose curve at least 0.9, where 1 is the maximum; inactive = score below 0.9.

read-out: MYC, MYC (gene 4609); test: LTEA_HepaRG_MYC: Life Technologies and Expression Analysis (LTEA) Assay for MYC using HepaRG (AID 2283518); conditions: mRNA level, 48 h; actives raise or lower the signal
Experimental: LTEA_HepaRG is a cell based, multiplexed-readout assay that uses HepaRG, a human liver cell line, with measurements taken at 48 hours after chemical dosing on a 96-well plate.LTEA_HepaRG_MYC is one of 102 assay component(s) measured in the LTEA HepaRG cell culture assay. It is a marker of Cell proliferation, survival, death.Data from the assay component LTEA_HepaRG_MYC was analyzed into 1 endpoint. This assay endpoint, LTEA_HepaRG_MYC, was analyzed with bidirectional fitting relative to DMSO as the negative control and baseline of activity. Using a type of inducible reporter, measures of mRNA induction for gain or loss-of-signal activity can be used to understand regulation of transcription factor activity. To generalize the intended target to other relatable targets, this assay endpoint is annotated to the dna binding intended target family, where the subfamily is basic helix-loop-helix leucine zipper.
A total of 1060 chemcials from the ToxCast library were tested in eight-point concentration-response experiments. Cell culture and cytotoxicity assays were conducted at Thermo Fisher Scientific's Custom Services facility (Madison, WI). A single lot of human HepaRG cells (Thermo Fisher Scientific, Frederick, MD) was used for the cell culture experiments. 96-well format collagen type I coated plates of human HepaRG cells were prepared using established methods. Briefly, cryopreserved HepaRG cells were thawed, plated at a density of approximately 100,000 cells/well in HepaRG Thaw, Plate, and General Purpose media (HPRG770, Thermo Fisher Scientific), and incubated for 48 hours. 0.5% DMSO was selected as vehicle control to balance the requisite need of DMSO in HepaRG cultures to maintain differentiation (for example, baseline metabolism, proportions of hepatocytes vs. cholangiocytes), while enabling further hepatic receptor pathway activation (for example, PXR and CAR) in response to chemical exposure. 48 hours after plating, the culture medium was replaced with HepaRG Serum-Free Incudtion Media. Cells were exposed to each test chemical in duplicate and maintained in CO2 incubators for another 48 hours. Chemical plates were thawed to room temperature and 200x concentrations of treatment groups were prepared. 8-point conentration-reponse curves were made with the highest exposure at 100 uM, followed by half-log dilutions, all in 0.5% DMSO. Each test plate contained variouse controls, induction positive controls (1mM phenobarbital), cytotoxicity positive controls ([…] aflatoxin B1), vehicle controls (0.5% DMSO), and total lysis controls (0.5% DMSO). Cell morphology images were taken using an Essen IncuCyte FLR automated microscope, with six 96-well plates imaged in about 24 minutes. Images were captured and exported and JPEG files. Spent culture media was transfered to black-well plates for the LDH assay, and remaining media was sorted at -80 C for later use. Cells were treated with RLT buffer and frozen until shipped for gene expression analysis. Total RNA was isolated from the cell suspension in 75 uL of Buffer RLT (Qiagen, Germantown, MD 20874) by Quintiles/Expression Analysis (Durham, NC) using a custom isolation procedure. Total RNA from each plate well was transferred to a preamplification plate. Fluidigm's 96.96 Dynamic ArrayTM (Fluidigm, Amsterdam, the Netherlands) technology was used for gene expression analyses by quantitative reverse transcription polymerase chain reaction (qRT-PCR, performed by Quintiles/Expression Analysis, Durham, NC)89. Standard TaqManTM Assays (Applied Biosystems/ThermoFisher Scientific, Foster City, CA) were used to assess the expression of 93 genes selected based on their selectivity and sensitivity to important hepatic receptors known to be modulated by environmental chemicals; importance in human hepatocyte functionality; and hepatotoxicity. […]

Row | SMILES | outcome | AC50
1 | CC(C)(C)c1ccccc1 | inactive | –
2 | CN(C)CCCN1c2ccccc2Sc2ccc(Cl)cc21 | – | 87.5 µM (active)
3 | Cc1cc(SC2=C(O)C[C@@](CCc3ccc(N)cc3)(C(C)C)OC2=O)c(C(C)(C)C)cc1CO | inactive | –
4 | CCc1cc(C2=C(C(=O)O)N(c3ccccc3C(F)(F)F)S(=O)(=O)c3ccccc32)cc2c1OCO2 | – | 56.7 µM (active)
5 | CCCCc1nc2cccnc2n1Cc1ccc(-c2ccccc2-c2nnn[nH]2)cc1 | inactive | –
6 | CO[C@@H]1COCC[C@@H]1N[C@@H]1CC[C@@](C(=O)N2CCc3ncc(C(F)(F)F)cc3C2)(C(C)C)C1 | inactive | –
7 | OCC(O)CO | inactive | –
8 | O=C(O)c1[nH]n(-c2ccc(S(=O)(=O)O)cc2)c(=O)c1N=Nc1ccc(S(=O)(=O)O)cc1 | inactive | –
9 | CC(C)c1cccc(C(C)C)c1NC(=O)NS(=O)(=O)c1cc(C(C)(C)O)co1 | inactive | –
10 | CCC(C)N(C)C(=O)c1cc2ccccc2c(-c2ccccc2Cl)n1 (stereo not given) | – | 31.8 µM (active)
11 | Cc1c(C)c2c(c(C)c1O)CCC(C)(COc1ccc(CC3SC(=O)NC3=O)cc1)O2 (stereo not given) | inactive | –
12 | CCCC(=O)O | inactive | –
13 | Cn1cnc2c1c(=O)[nH]c(=O)n2C | inactive | –
14 | COc1ccc(C(=O)Nc2nc3ccccc3c(NCc3ccccc3)c2C#N)cc1 | – | 14.6 µM (active)
15 | CC(COCC(C)OC(=O)c1ccccc1)OC(=O)c1ccccc1 (stereo not given) | inactive | –
16 | O=C(O)CN(CC(=O)O)CC(=O)O | inactive | –
17 | CN(C)C(=O)NC1(c2ccccc2)CCN(CC[C@@]2(c3ccc(F)c(F)c3)CN(C(=O)c3ccccc3)CCO2)CC1 | inactive | –
18 | NC(=Nc1ccccc1)Nc1ccccc1 | inactive | –
19 | N[C@@H](Cc1c[nH]c2ccccc12)C(=O)O | inactive | –
20 | CCCCCCCCCCCCCCCCO | inactive | –

Row | SMILES | outcome | AC50
21 | C/C=C/c1ccc(OC)cc1 | inactive | –
22 | COC(=O)CCCC(=O)OC | inactive | –
23 | CC(=O)O[C@]1(C(C)=O)CC[C@H]2[C@@H]3C=C(Cl)C4=CC(=O)[C@@H]5C[C@@H]5[C@]4(C)[C@H]3CC[C@@]21C | – | 9.92 µM (active)
24 | CC(=O)OCC(COC(C)=O)OC(C)=O | inactive | –
25 | CCCCCCCCCC[N+](C)(C)[O-] | inactive | –
26 | O=C(NS(=O)(=O)/C=C/c1cccs1)c1ccc(F)cc1Br | inactive | –
27 | NC=O | inactive | –
28 | O=C1c2c(O)cccc2Cc2cccc(O)c21 | inactive | –
29 | Oc1ccc(O)cc1 | inactive | –
30 | O=[Si]=O | inactive | –
31 | O=C1O[C@H]([C@H](O)CO)C(O)=C1O | inactive | –
32 | CC(=O)OC1CC(C)OC(C)O1 (stereo not given) | inactive | –
33 | O=C(Oc1ccccc1)c1cccc(C(=O)Oc2ccccc2)c1 | inactive | –
34 | CC(C)OC(=O)C(C)(C)Oc1ccc(C(=O)c2ccc(Cl)cc2)cc1 | inactive | –
35 | C=CCc1ccc(OC)c(OC)c1 | inactive | –
36 | CC(N)=O | inactive | –
37 | OCC(CO)n1cnc(-c2ccc(F)cc2)c1-c1ccnc(Oc2ccccc2)n1 | inactive | –
38 | COc1ccc(OC(F)(F)F)cc1CN[C@H]1CCCN[C@H]1c1ccccc1 | – | 7.25 µM (active)
39 | CC1=C(C)S(=O)(=O)CCS1(=O)=O | – | 72.6 µM (active)
40 | C#CC(O)C(CC)CCCC (stereo not given) | inactive | –
